Measurements from PubChem BioAssay (NCI).
About 83,000 compounds went through this panel and 20% of them were active in at least one assay; those are over-represented in the sample as a whole.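 Values shown are percent growth following 48 h exposure of cells in 96-well plates to a single concentration of compound; below 10 was considered active.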 The source made the active and inactive calls.

How the values were obtained:
Experiment in all cases: NCI-60 one-dose screen, 48 h (100 = growth as untreated, 0 = no growth, -100 = all killed)
Details in all cases: 10 µM unless noted
NCI-H23 lung = system: NCI-H23 lung
NCI-H226 lung = system: NCI-H226 lung
NCI-H322M lung = system: NCI-H322M lung
HOP-62 NSCLC = system: HOP-62 NSCLC
NCI-H460 lung = system: NCI-H460 lung
HOP-92 NSCLC = system: HOP-92 NSCLC
NCI-H522 lung = system: NCI-H522 lung
A549/ATCC NSCLC = system: A549/ATCC NSCLC
786-0 renal = system: 786-0 renal
COLO 205 colon = system: COLO 205 colon

Measured: growth

O=C(Nc1ccccc1)OCC1OCOC(COC(=O)Nc2ccccc2)C1OC(=O)Nc1ccccc1 (stereo not given)
active: NCI-H460 lung 6.23%
inactive: NCI-H23 lung 67.1% | NCI-H226 lung 84% | NCI-H322M lung 49.4% | HOP-62 NSCLC 64.8% | HOP-92 NSCLC 94.9% | NCI-H522 lung 38.2% | A549/ATCC NSCLC 47.9% | 786-0 renal 49.3% | COLO 205 colon 91.6%

NC(C(=O)O)C(O)c1ccc(OCc2ccccc2)c(OCc2ccccc2)c1 (stereo not given)
inactive: NCI-H23 lung 96.3% | NCI-H226 lung 99.2% | NCI-H322M lung 109% | HOP-62 NSCLC 88.7% | NCI-H460 lung 108% | HOP-92 NSCLC 73.8% | NCI-H522 lung 93.5% | A549/ATCC NSCLC 93.4% | 786-0 renal 98.7% | COLO 205 colon 106%

CC(=O)Nc1ccc(S(=O)(=O)NC(CCC(=O)Nc2ccc(Cl)cc2)C(=O)O)cc1 (stereo not given)
inactive: NCI-H23 lung 97.3% | NCI-H226 lung 96.8% | NCI-H322M lung 96.9% | HOP-62 NSCLC 92.2% | NCI-H460 lung 105% | HOP-92 NSCLC 113% | NCI-H522 lung 97.1% | A549/ATCC NSCLC 93.8% | 786-0 renal 107% | COLO 205 colon 97.8%

COc1ncc(-c2ccc3ncnc(Nc4cccc(Cl)c4)c3c2)cc1NS(=O)(=O)CCN1CCOCC1
active: NCI-H322M lung -17.1% | HOP-92 NSCLC -26.3% | A549/ATCC NSCLC -4.57% | COLO 205 colon -6.87%
inactive: NCI-H23 lung 21.4% | NCI-H226 lung 22.3% | HOP-62 NSCLC 17.5% | NCI-H460 lung 10.3% | NCI-H522 lung 14% | 786-0 renal 10.5%

O=S(=O)(NCCNc1cc(-c2cn(-c3ccccc3)nc2-c2ccccc2)ccn1)c1cccc2ccccc12
active: HOP-92 NSCLC 2.24% | COLO 205 colon 8.28%
inactive: NCI-H23 lung 49.8% | NCI-H226 lung 48% | NCI-H322M lung 68.7% | HOP-62 NSCLC 68.2% | NCI-H460 lung 44.4% | NCI-H522 lung 78.9% | A549/ATCC NSCLC 42.3% | 786-0 renal 49.7%

COc1ccc(NC(=O)CSc2nc3ccccc3c(=O)n2-c2ccccc2C(F)(F)F)c(OC)c1OC
inactive: NCI-H23 lung 102% | NCI-H226 lung 102% | NCI-H322M lung 116% | HOP-62 NSCLC 78% | NCI-H460 lung 99.4% | HOP-92 NSCLC 77.3% | NCI-H522 lung 112% | A549/ATCC NSCLC 98.3% | 786-0 renal 101% | COLO 205 colon 102%

COc1cccc(-c2nc3sccn3c2-c2ccnc(NCCCNS(=O)(=O)c3ccc(F)cc3)n2)c1
inactive: NCI-H23 lung 16.2% | NCI-H226 lung 13.7% | NCI-H322M lung 64.7% | HOP-62 NSCLC 82.4% | NCI-H460 lung 40.3% | HOP-92 NSCLC 61.5% | NCI-H522 lung 14% | A549/ATCC NSCLC 41.6% | 786-0 renal 44.1% | COLO 205 colon 17.1%

CC(C)N(Cc1ccc(CN(C(=O)CCl)C(C)C)cc1)C(=O)CCl
inactive: NCI-H23 lung 19.8% | NCI-H322M lung 94.6% | NCI-H460 lung 35.8% | A549/ATCC NSCLC 57.4%
active: NCI-H226 lung -2.93% | HOP-62 NSCLC -27.7% | HOP-92 NSCLC -65.4% | NCI-H522 lung -75.6% | 786-0 renal -85.1% | COLO 205 colon -54.3%

CN(C)c1ccc(/C=C\N=Nc2ccc(Br)cc2)cc1
inactive: NCI-H23 lung 79.8% | NCI-H226 lung 79.7% | NCI-H322M lung 77.9% | HOP-62 NSCLC 95.1% | NCI-H460 lung 51.2% | HOP-92 NSCLC 76.1% | NCI-H522 lung 37.9% | A549/ATCC NSCLC 58.7% | 786-0 renal 57.3% | COLO 205 colon 82.1%

CCC(c1ccc(OC)cc1)C(CC)c1ccc(O)c(CN2CCCC2)c1 (stereo not given)
active: NCI-H23 lung 9.32% | NCI-H460 lung -47.2% | HOP-92 NSCLC -34.7% | 786-0 renal 4.61% | COLO 205 colon -85%
inactive: NCI-H226 lung 31.7% | NCI-H322M lung 14.4% | HOP-62 NSCLC 30.9% | NCI-H522 lung 22.8% | A549/ATCC NSCLC 33.1%

COc1cc(OC)cc(-c2n[nH]nc2-c2ccc3c(c2)OCO3)c1
active: NCI-H522 lung -41.5% | COLO 205 colon -61.2%
inactive: NCI-H23 lung 30.1% | NCI-H226 lung 92.1% | NCI-H322M lung 55.5% | HOP-62 NSCLC 30.3% | NCI-H460 lung 12% | HOP-92 NSCLC 57% | A549/ATCC NSCLC 28.9% | 786-0 renal 40%

CCCCCCCCCCCCOB(OCCCCCCCCCCCC)OCCCCCCCCCCCC
inactive: NCI-H23 lung 88.3% | NCI-H226 lung 99.3% | NCI-H322M lung 101% | HOP-62 NSCLC 94.5% | NCI-H460 lung 109% | HOP-92 NSCLC 101% | NCI-H522 lung 95.2% | A549/ATCC NSCLC 97.8% | 786-0 renal 120% | COLO 205 colon 98.2%

C/C1=C\CCC2(C)OC2CC2CCC(C)(O)C(CC1)C2(C)C (stereo not given)
active: HOP-92 NSCLC -16.4%
inactive: NCI-H23 lung 99% | NCI-H226 lung 107% | NCI-H322M lung 96.5% | HOP-62 NSCLC 101% | NCI-H460 lung 106% | NCI-H522 lung 88% | A549/ATCC NSCLC 98% | 786-0 renal 98.9% | COLO 205 colon 109%

Clc1ccc([I+]c2ccc(Cl)cc2Cl)c(Cl)c1
inactive: NCI-H23 lung 18% | NCI-H226 lung 102% | NCI-H322M lung 77.2% | HOP-62 NSCLC 36.5% | NCI-H460 lung 81% | HOP-92 NSCLC 14.9% | A549/ATCC NSCLC 76% | 786-0 renal 11.2%
active: NCI-H522 lung -91.1% | COLO 205 colon -79.2%

CCOC(=O)c1cc(/C(=N\O)c2cc(OC)c(OC)c(OC)c2)n2cc(C)cc(C)c12
active: NCI-H460 lung 4.9% | NCI-H522 lung -10.6%
inactive: NCI-H23 lung 55.2% | NCI-H226 lung 74.3% | NCI-H322M lung 66.2% | HOP-62 NSCLC 32.3% | HOP-92 NSCLC 51.9% | A549/ATCC NSCLC 34.9% | 786-0 renal 19.1% | COLO 205 colon 11.5%

O=C(NCCc1c[nH]c2ccccc12)C1Cc2ccccc2CN1C(=O)c1ccco1 (stereo not given)
inactive: NCI-H23 lung 127% | NCI-H226 lung 106% | NCI-H322M lung 87.3% | HOP-62 NSCLC 94.6% | NCI-H460 lung 114% | HOP-92 NSCLC 29.9% | NCI-H522 lung 78.6% | A549/ATCC NSCLC 97.7% | 786-0 renal 104% | COLO 205 colon 134%

O=[N+]([O-])c1cc(S(=O)(=O)OCC2CO2)ccc1Cl (stereo not given)
inactive: NCI-H23 lung 96% | NCI-H226 lung 110% | NCI-H322M lung 82.2% | HOP-62 NSCLC 111% | NCI-H460 lung 109% | HOP-92 NSCLC 125% | NCI-H522 lung 85.9% | A549/ATCC NSCLC 101% | 786-0 renal 106% | COLO 205 colon 117%

O=C1CCCCN1CCCCC#Cc1ccccc1C#Cc1ccc([N+](=O)[O-])cc1
inactive: NCI-H23 lung 59% | NCI-H226 lung 57.1% | NCI-H322M lung 71% | HOP-62 NSCLC 64.9% | NCI-H460 lung 11.5% | HOP-92 NSCLC 39.6% | NCI-H522 lung 56.3% | A549/ATCC NSCLC 50.1% | 786-0 renal 60.6% | COLO 205 colon 45.8%

Cc1ccc(C2=NN(c3ccc(S(=O)(=O)NC(=O)NCc4ccccc4)cc3)C(c3ccc(N(C)C)cc3)C2)c(C)c1 (stereo not given)
inactive: NCI-H23 lung 49.4% | NCI-H226 lung 77.7% | NCI-H322M lung 56.3% | HOP-62 NSCLC 74.9% | NCI-H460 lung 31.3% | HOP-92 NSCLC 82.3% | NCI-H522 lung 49.7% | A549/ATCC NSCLC 22.1% | 786-0 renal 68.5% | COLO 205 colon 62.1%

Cc1cc(-c2ccccc2)c(C)n1Cc1ccc(Cl)cc1
inactive: NCI-H23 lung 65.8% | NCI-H226 lung 71.3% | NCI-H322M lung 68.1% | HOP-62 NSCLC 55.4% | NCI-H460 lung 20.8% | HOP-92 NSCLC 54.2% | NCI-H522 lung 37.5% | A549/ATCC NSCLC 33.7% | 786-0 renal 47.8% | COLO 205 colon 38.2%

COc1ccc(N=C2NN=C(c3ccc(F)cc3)CS2)cc1OC
inactive: NCI-H23 lung 104% | NCI-H226 lung 78.5% | NCI-H322M lung 96.4% | HOP-62 NSCLC 96.3% | NCI-H460 lung 107% | HOP-92 NSCLC 72.8% | NCI-H522 lung 89% | A549/ATCC NSCLC 92.4% | 786-0 renal 88% | COLO 205 colon 98.7%
